This is part of a sample that, as a whole, favours compounds with a hit. Of some 83,000 tested, about 20% had one in any assay.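 96-well plates, one dose, 48 hours. Percent growth reported; active if below 10.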 Values without a mark were called inactive. Activity calls are given as the source filed them.
What was measured:
Assay in all cases: NCI-60 one-dose screen, 48 h (100 = growth as untreated, 0 = no growth, -100 = all killed)
Settings in all cases: 10 µM unless noted
HCT-15 colon = system: HCT-15 colon
HT29 colon = system: HT29 colon
SNB-75 CNS = system: SNB-75 CNS
SNB-19 CNS = system: SNB-19 CNS
U251 CNS = system: U251 CNS
PC-3 prostate = system: PC-3 prostate
SK-MEL-5 melanoma = system: SK-MEL-5 melanoma
UACC-62 melanoma = system: UACC-62 melanoma
LOX IMVI melanoma = system: LOX IMVI melanoma
SK-MEL-28 melanoma = system: SK-MEL-28 melanoma
SK-MEL-2 melanoma = system: SK-MEL-2 melanoma
EKVX NSCLC = system: EKVX NSCLC
SN12C renal = system: SN12C renal
UO-31 renal = system: UO-31 renal
TK-10 renal = system: TK-10 renal
ACHN renal = system: ACHN renal
CAKI-1 renal = system: CAKI-1 renal
A498 renal = system: A498 renal
CCRF-CEM leukemia = system: CCRF-CEM leukemia
MOLT-4 leukemia = system: MOLT-4 leukemia

Compound | growth (HCT-15 colon) | growth (HT29 colon) | growth (SNB-75 CNS) | growth (SNB-19 CNS) | growth (U251 CNS) | growth (PC-3 prostate) | growth (SK-MEL-5 melanoma) | growth (UACC-62 melanoma) | growth (LOX IMVI melanoma) | growth (SK-MEL-28 melanoma) | growth (SK-MEL-2 melanoma) | growth (EKVX NSCLC) | growth (SN12C renal) | growth (UO-31 renal) | growth (TK-10 renal) | growth (ACHN renal) | growth (CAKI-1 renal) | growth (A498 renal) | growth (CCRF-CEM leukemia) | growth (MOLT-4 leukemia)
COC(=O)[C@@]12CC=C(C)[C@]3(C[C@H](c4ccoc4)OC3=O)[C@H]1C=C[C@@H](O)[C@@]2(O)C(=O)OC | 108% | 84.7% | 88.9% | 105% | 97.9% | 95.6% | 107% | 92.8% | 97.5% | 105% | 84.6% | 94.7% | 104% | 82.7% | 80.3% | 105% | 85.1% | 109% | 111% | 106%
Cc1cn(C)cn1 | 99% | 98.7% | 98.7% | 107% | 98% | 93.9% | 112% | 105% | 94.6% | 109% | 103% | 105% | 105% | 82.5% | 95.9% | 108% | 88.7% | 114% | 97.3% | 105%
CC(=O)O[C@H]1CC[C@]2(C)[C@H]3CC=C4[C@@H]5CC(C)(C)CC[C@]5(C(=O)N5CCN(CCC#N)CC5)CC[C@@]4(C)[C@]3(C)CC[C@H]2C1(C)C | 20.3% | 12.4% | 53.8% | 63.2% | 12.4% | 19.5% | 7.89% (active) | 38% | 20% | 52.2% | 68.7% | 65.8% | 53.4% | 30.2% | 54.1% | 28.2% | 35.1% | 5.98% (active) | 27.5% | 19.7%
Nc1cc(Br)cc2c1[nH]c(=O)c1ccccc12 | 110% | 114% | 81.7% | 102% | 90.7% | 89.6% | 96.5% | 100% | 95.5% | 101% | 112% | 82% | 88.6% | 81.4% | 104% | 102% | 82.5% | 92.5% | 93.2% | 80.5%
Fc1cc2[nH]ncc2c2c3c(c(-c4cn[nH]c4C(F)(F)F)nc12)CCCC3 | 4.79% (active) | 6.14% (active) | -26.5% (active) | 8.83% (active) | -0.282% (active) | 34.6% | -66.3% (active) | -4.44% (active) | -50.6% (active) | 0.426% (active) | -22.1% (active) | 8.29% (active) | 4.98% (active) | -7.31% (active) | -8.31% (active) | 0.165% (active) | -7.15% (active) | -63.9% (active) | 1.34% (active) | 10.9%
N#CC1=C(N)Oc2c(sc3c(F)cccc23)C1c1ccc([N+](=O)[O-])cc1 (stereo not given) | -54.5% (active) | -13.6% (active) | -35.3% (active) | -27.9% (active) | -64.5% (active) | -10.4% (active) | -95.9% (active) | -75.6% (active) | -83.1% (active) | -44.1% (active) | -42.2% (active) | -2.24% (active) | -79% (active) | -26.4% (active) | -7.94% (active) | -2.28% (active) | 0.858% (active) | -36.3% (active) | 3.46% (active) | -1.93% (active)
COC(=O)/C=C1/SC(=Nc2ccc(F)cc2)N(CCc2c[nH]c3ccc(O)cc23)C1=O | 23.6% | 36.7% | 43.2% | 46.6% | 25.6% | 33.3% | 44.9% | 23.5% | -10.7% (active) | 51.8% | -0.819% (active) | 55.9% | 42.5% | 46.4% | 84% | 33.8% | 52.1% | 49.8% | 3.69% (active) | 0.14% (active)
CC[C@H](Nc1nc(N)nc(C)c1C#N)c1nc2cccc(CN(C)c3ncc(C(=O)NO)cn3)c2c(=O)n1-c1ccccc1 | 42.8% | -18.4% (active) | 29.1% | 11% | -69.6% (active) | 14.6% | -92.2% (active) | -80% (active) | -86.6% (active) | 6.03% (active) | -5.85% (active) | 35.3% | 2.71% (active) | -4.88% (active) | -21.8% (active) | 24% | 18.1% | -40% (active) | 15.3% | 9.84% (active)
O=CCCCOCc1ccccc1 | 98.5% | 97.2% | 87.8% | 100% | 104% | 95.6% | 100% | 95.2% | 99% | 112% | 104% | 95.6% | 98.8% | 95% | 97.7% | 101% | 98.1% | 85.8% | 104% | 103%
CS(=O)(=O)Nc1cc(-c2ccc3ncnc(Nc4ccc(F)c(Cl)c4)c3c2)ccc1Cl | 41.3% | 34.8% | 30.5% | 57.6% | 42.4% | 36.8% | 28.8% | 53.8% | 37.9% | 57.1% | 62.5% | 20.9% | 52.7% | 36.5% | 17.3% | 27.2% | 18.1% | 6.7% (active) | 30.2% | 40.2%
Nc1cccc(-c2ccc(COc3ccc(CC4SC(=O)NC4=O)cc3)cc2)c1 (stereo not given) | 34.3% | 100% | 54.4% | 69.3% | 45.9% | 59.7% | 14.8% | 55.4% | 57.5% | 55.9% | 52.3% | 62.2% | 68.6% | 53.3% | 91.5% | 62.6% | 47.3% | 110% | 52.3% | 43.2%
Cc1ccc(OCCOCCOCCOc2ccc(C)n(O)c2=S)c(=S)n1O | 35.8% | 30% | 59.2% | 33.8% | 31.1% | 34.7% | 58.3% | 15.6% | 30.5% | 48.8% | 57% | 24.9% | 28.7% | 42% | 64% | 44.6% | 31.7% | 52.5% | 11.2% | 10.7%
O=C(NCCCCCCNC(=O)OCc1ccc2c(Cl)cc(Cl)c(O)c2n1)OCc1ccc2c(Cl)cc(Cl)c(O)c2n1 | -29.1% (active) | -75% (active) | -96.2% (active) | 51.4% | -92.2% (active) | -46.2% (active) | -95.5% (active) | -94.3% (active) | -88.7% (active) | -89.8% (active) | -62% (active) | -69% (active) | -93.4% (active) | -100% (active) | -90.3% (active) | -97.5% (active) | -87.8% (active) | 34.9% | 2.24% (active) | -2.75% (active)
Cc1ccc2c(/C=C/C(=O)c3cc(CN4CCOCC4)c(O)c4nc(C)ccc34)cc(CN3CCOCC3)c(O)c2n1 | 0.566% (active) | -6.31% (active) | 23.3% | 36.4% | -24% (active) | 19.9% | 4.68% (active) | -0.641% (active) | -66.8% (active) | -19.9% (active) | -2.61% (active) | 31.5% | 7.92% (active) | -16.8% (active) | 17.8% | -26.3% (active) | 12.9% | -16.5% (active) | 3.28% (active) | -2.3% (active)
